Test results from paper PMC7862700, “An all-to-all approach to the identification of sequence-specific readers for epigenetic DNA modifications on cytosine”.

Assays:
Experiment in all cases: DAPPL (digital affinity profiling via proximity ligation, sequencing); 10 mM Tris-HCl pH 7.5, 50 mM NaCl, 1 mM DTT, 4% glycerol, room temperature, 30 min; GST-TFs on glutathione beads, 16-mer random dsDNA library, 0.1% formaldehyde crosslink after washing; high values mean tight binding
Settings in all cases: protein: recombinant; tags: N-terminal GST; dsDNA, one strand shown
ERF = target: T1, ERF (Homo sapiens, UniProt P50548 1-548)
T1 sequence: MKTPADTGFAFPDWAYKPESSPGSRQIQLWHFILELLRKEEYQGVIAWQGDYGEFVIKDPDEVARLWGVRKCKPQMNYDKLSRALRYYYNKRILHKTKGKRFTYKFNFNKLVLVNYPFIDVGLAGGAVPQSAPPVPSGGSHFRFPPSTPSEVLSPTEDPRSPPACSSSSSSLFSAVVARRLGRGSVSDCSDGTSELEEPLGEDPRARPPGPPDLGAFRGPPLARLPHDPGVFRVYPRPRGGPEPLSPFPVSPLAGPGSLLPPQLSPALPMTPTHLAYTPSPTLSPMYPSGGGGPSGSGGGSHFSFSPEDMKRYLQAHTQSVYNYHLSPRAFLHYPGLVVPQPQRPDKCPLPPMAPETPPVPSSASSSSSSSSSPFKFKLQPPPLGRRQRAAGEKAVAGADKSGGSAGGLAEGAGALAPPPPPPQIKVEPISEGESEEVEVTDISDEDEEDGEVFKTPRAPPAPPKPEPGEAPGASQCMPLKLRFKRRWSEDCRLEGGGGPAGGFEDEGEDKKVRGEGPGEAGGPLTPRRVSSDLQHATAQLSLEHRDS
Procedure, shortened: (§1)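 Human transcription factors carrying a GST fusion were produced in yeast, bound to glutathione beads, tagged with DNA barcodes and pooled together with a tag-only sample. Each pool was held with 200 nmole of a random double-stranded 16-mer DNA library in Tris/NaCl/DTT/glycerol buffer for 30 min at room temperature, then washed, crosslinked in 0.1% formaldehyde, proximity-ligated with BsaI/T4 ligase (1 h, 37 °C), PCR-amplified and sequenced on an Illumina NextSeq500. Binding signal is the read frequency of each hexamer for a given factor divided by its frequency in the tag-only sample.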

ETV3L = target: T2, ETV3L (Homo sapiens, UniProt Q6ZN32 1-361)
T2 sequence: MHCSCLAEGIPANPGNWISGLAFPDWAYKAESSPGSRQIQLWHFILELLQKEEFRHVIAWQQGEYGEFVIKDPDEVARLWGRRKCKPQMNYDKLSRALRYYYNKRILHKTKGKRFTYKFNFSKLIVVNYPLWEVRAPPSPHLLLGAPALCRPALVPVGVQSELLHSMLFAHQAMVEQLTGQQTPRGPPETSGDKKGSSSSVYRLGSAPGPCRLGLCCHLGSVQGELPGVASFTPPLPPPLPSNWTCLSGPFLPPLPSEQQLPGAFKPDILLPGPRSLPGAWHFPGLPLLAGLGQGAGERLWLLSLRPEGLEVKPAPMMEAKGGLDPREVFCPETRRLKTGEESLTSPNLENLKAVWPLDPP
Procedure, shortened: as §1

ETS2 = target: T3, ETS2 (Homo sapiens, UniProt P15036 1-469)
T3 sequence: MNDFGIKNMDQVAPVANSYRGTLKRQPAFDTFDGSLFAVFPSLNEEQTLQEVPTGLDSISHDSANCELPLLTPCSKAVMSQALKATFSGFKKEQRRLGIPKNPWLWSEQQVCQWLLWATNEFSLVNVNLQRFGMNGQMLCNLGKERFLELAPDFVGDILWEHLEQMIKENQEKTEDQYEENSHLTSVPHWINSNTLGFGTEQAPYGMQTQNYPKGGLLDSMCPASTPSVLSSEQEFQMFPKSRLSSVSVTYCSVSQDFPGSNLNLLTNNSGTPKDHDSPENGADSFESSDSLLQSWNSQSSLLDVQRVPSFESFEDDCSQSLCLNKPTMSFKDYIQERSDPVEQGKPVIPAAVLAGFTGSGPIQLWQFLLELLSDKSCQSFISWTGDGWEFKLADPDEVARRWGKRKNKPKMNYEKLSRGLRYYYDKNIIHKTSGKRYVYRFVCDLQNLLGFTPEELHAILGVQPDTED
Procedure, shortened: as §1

SPDEF = target: T4, SPDEF (Homo sapiens, UniProt O95238 1-335)
T4 sequence: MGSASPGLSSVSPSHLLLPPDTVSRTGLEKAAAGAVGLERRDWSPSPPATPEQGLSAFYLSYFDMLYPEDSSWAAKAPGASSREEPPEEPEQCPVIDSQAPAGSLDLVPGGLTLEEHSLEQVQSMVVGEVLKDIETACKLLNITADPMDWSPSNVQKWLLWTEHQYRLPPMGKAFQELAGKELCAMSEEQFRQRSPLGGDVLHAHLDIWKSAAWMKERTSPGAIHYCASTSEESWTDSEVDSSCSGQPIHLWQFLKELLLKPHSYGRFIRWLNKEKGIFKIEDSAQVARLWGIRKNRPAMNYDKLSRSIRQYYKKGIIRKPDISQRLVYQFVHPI
Procedure, shortened: as §1

ETV7 = target: T5, ETV7 (Homo sapiens, UniProt Q9Y603 1-341)
T5 sequence: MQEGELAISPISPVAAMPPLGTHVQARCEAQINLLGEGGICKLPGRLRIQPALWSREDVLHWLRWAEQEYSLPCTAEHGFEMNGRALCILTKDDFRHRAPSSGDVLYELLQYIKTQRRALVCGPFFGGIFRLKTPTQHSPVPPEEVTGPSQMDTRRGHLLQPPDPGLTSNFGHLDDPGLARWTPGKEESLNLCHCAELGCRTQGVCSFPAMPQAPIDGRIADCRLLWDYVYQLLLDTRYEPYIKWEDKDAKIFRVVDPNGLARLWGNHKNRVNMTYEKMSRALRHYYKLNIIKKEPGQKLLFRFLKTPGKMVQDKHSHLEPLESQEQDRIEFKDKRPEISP
Procedure, shortened: as §1

ELF5 = target: T6, ELF5 (Homo sapiens, UniProt Q9UKW6-2 1-255)
T6 sequence: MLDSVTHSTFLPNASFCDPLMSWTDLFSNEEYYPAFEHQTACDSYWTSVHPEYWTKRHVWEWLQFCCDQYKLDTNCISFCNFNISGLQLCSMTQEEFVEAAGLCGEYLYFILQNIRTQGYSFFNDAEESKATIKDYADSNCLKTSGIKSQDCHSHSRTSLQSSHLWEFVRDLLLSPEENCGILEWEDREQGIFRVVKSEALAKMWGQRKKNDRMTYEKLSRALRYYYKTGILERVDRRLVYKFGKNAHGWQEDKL
Procedure, shortened: as §1

ETV3 = target: T7, ETV3 (Homo sapiens, UniProt P41162-2 1-143)
T7 sequence: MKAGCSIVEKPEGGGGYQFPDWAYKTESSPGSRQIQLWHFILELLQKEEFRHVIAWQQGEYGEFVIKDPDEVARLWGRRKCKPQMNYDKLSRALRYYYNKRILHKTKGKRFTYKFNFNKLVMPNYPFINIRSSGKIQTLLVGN
Procedure, shortened: as §1

ETV6 = ETV6 (Homo sapiens, UniProt P41212 1-452)
Chain of ETV6 (P41212 whole entry): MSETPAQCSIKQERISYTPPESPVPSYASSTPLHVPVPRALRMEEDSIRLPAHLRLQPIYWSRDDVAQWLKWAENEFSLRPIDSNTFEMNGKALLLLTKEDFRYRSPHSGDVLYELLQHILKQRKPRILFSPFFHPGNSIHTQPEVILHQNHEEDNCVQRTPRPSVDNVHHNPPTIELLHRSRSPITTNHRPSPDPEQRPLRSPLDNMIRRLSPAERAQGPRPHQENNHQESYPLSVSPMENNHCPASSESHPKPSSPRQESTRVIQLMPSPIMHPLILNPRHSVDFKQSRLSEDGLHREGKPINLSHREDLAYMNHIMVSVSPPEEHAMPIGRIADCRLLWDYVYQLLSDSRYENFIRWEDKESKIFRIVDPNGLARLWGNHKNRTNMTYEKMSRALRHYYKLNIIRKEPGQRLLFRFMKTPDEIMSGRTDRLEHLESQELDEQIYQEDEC
Procedure, shortened: as §1

Sequence | binding signal (ERF) | binding signal (ETV3L) | binding signal (ETS2) | binding signal (SPDEF) | binding signal (ETV7) | binding signal (ELF5) | binding signal (ETV3) | binding signal (ETV6)
GACTCC | 1.32 fold enrichment (6-mer frequency, TF over GST control) | 1.27 fold enrichment (6-mer frequency, TF over GST control) | 1.29 fold enrichment (6-mer frequency, TF over GST control) | 1.41 fold enrichment (6-mer frequency, TF over GST control) | 1.23 fold enrichment (6-mer frequency, TF over GST control) | 1.16 fold enrichment (6-mer frequency, TF over GST control) | 1.35 fold enrichment (6-mer frequency, TF over GST control) | 1.18 fold enrichment (6-mer frequency, TF over GST control)
CTCCAC | 1.31 fold enrichment (6-mer frequency, TF over GST control) | 1.45 fold enrichment (6-mer frequency, TF over GST control) | 1.43 fold enrichment (6-mer frequency, TF over GST control) | 1.27 fold enrichment (6-mer frequency, TF over GST control) | 1.39 fold enrichment (6-mer frequency, TF over GST control) | 1.35 fold enrichment (6-mer frequency, TF over GST control) | 1.3 fold enrichment (6-mer frequency, TF over GST control) | 1.26 fold enrichment (6-mer frequency, TF over GST control)
TATCCA | 1.27 fold enrichment (6-mer frequency, TF over GST control) | 1.28 fold enrichment (6-mer frequency, TF over GST control) | 1.28 fold enrichment (6-mer frequency, TF over GST control) | 1.21 fold enrichment (6-mer frequency, TF over GST control) | 1.34 fold enrichment (6-mer frequency, TF over GST control) | 1.27 fold enrichment (6-mer frequency, TF over GST control) | 1.23 fold enrichment (6-mer frequency, TF over GST control) | 1.2 fold enrichment (6-mer frequency, TF over GST control)
TTGTGG | 1.33 fold enrichment (6-mer frequency, TF over GST control) | 1.6 fold enrichment (6-mer frequency, TF over GST control) | 1.36 fold enrichment (6-mer frequency, TF over GST control) | 1.31 fold enrichment (6-mer frequency, TF over GST control) | 1.34 fold enrichment (6-mer frequency, TF over GST control) | 1.32 fold enrichment (6-mer frequency, TF over GST control) | 1.37 fold enrichment (6-mer frequency, TF over GST control) | 1.29 fold enrichment (6-mer frequency, TF over GST control)
TCTGCA | 1.29 fold enrichment (6-mer frequency, TF over GST control) | 1.42 fold enrichment (6-mer frequency, TF over GST control) | 1.34 fold enrichment (6-mer frequency, TF over GST control) | 1.32 fold enrichment (6-mer frequency, TF over GST control) | 1.28 fold enrichment (6-mer frequency, TF over GST control) | 1.29 fold enrichment (6-mer frequency, TF over GST control) | 1.2 fold enrichment (6-mer frequency, TF over GST control) | 1.23 fold enrichment (6-mer frequency, TF over GST control)
GGCTCA | 1.3 fold enrichment (6-mer frequency, TF over GST control) | 1.33 fold enrichment (6-mer frequency, TF over GST control) | 1.19 fold enrichment (6-mer frequency, TF over GST control) | 1.15 fold enrichment (6-mer frequency, TF over GST control) | 1.15 fold enrichment (6-mer frequency, TF over GST control) | 1.14 fold enrichment (6-mer frequency, TF over GST control) | 1.23 fold enrichment (6-mer frequency, TF over GST control) | 1.26 fold enrichment (6-mer frequency, TF over GST control)
AGATTC | 1.05 fold enrichment (6-mer frequency, TF over GST control) | 1.23 fold enrichment (6-mer frequency, TF over GST control) | 1.08 fold enrichment (6-mer frequency, TF over GST control) | 1.17 fold enrichment (6-mer frequency, TF over GST control) | 1.18 fold enrichment (6-mer frequency, TF over GST control) | 1.09 fold enrichment (6-mer frequency, TF over GST control) | 1.15 fold enrichment (6-mer frequency, TF over GST control) | 1.22 fold enrichment (6-mer frequency, TF over GST control)
